Measurements reported in PubChem BioAssay (NCATS).
Records with an inconclusive call do not appear. Unmarked numbers belong to inactive results. Active and inactive are the calls of the source. The call rests on the fitted dose curve; in most records, active means well fitted cell-killing curve with a large enough effect; inconclusive means small, poorly fitted or top-dose-only effect, or effect the other way; inactive means no such curve, though single readings can be large or run the other way.
Potency means the concentration at half of the fitted maximal effect.

Assay: Quantitative High-Throughput drug screen in 47 multiple myeloma cell lines against the NCATS MIPE library collection: XG6_PLB cell viability assay (AID 1919865); further: nearly all actives have a fitted effect of over 40% in size
Settings: XG6 myeloma viability, CellTiter-Glo ATP luminescence, 48 h; series mostly up to 45.8 µM
Source text: PI: Beverly A. Mock Ph.D.
Laboratory of Cancer Biology and Genetics,
Center for Cancer Research, National Cancer Institute,
National Institute of Health, Bethesda, Maryland
Drug resistance and disease progression are common in multiple myeloma (MM) patients, underscoring the need for new therapeutic combinations. […] We hypothesized that effective combinations would reduce MYC expression and enhance p16 activity. […] These preclinical data identify potentially useful drug combinations for evaluation in drug-resistant MM and reveal potential mechanisms of combined drug sensitivity.
Described herein is the primary MIPE qHTS used to cherrypick compounds. Validated compounds were then further tested for potential synergistic activiy.
[1] Peat TJ, Gaikwad SM, Dubois W, Gyabaah-Kessie N, Zhang S, Gorjifard S, Phyo Z, Andres M, Hughitt VK, Simpson RM, Miller MA, Girvin AT, Taylor A, Williams D, D'Antonio N, Zhang Y, Rajagopalan A, Flietner E, Wilson K, Zhang X, Shinn P, Klumpp-Thomas C, McKnight C, Itkin Z, Chen L, Kazandijian D, Zhang J, Michalowski AM, Simmons JK, Keats J, Thomas CJ, Mock BA. Drug combinations identified by high-throughput screening promote cell cycle transition and upregulate Smad pathways in myeloma. Cancer Lett. 2023 Aug 1;568:216284. doi: 10.1016/j.canlet.2023.216284. Epub 2023 Jun 24. PMID: 37356470; PMCID: PMC10408729.
SEQUENCE No. (e.g., 1, 2, 3, etc.); […] (e.g., Cells, Incubation, Reagent, etc.); VALUE and DESCRIPTION.
1; Cells; 5 uL; white, solid bottom 1536-well Greiner assay plate.
2; Compounds; 23 nL; Kalypsis pin tool (Wako USA) equipped with a 1536-well pin head to transfer to the assay plates.
3; Incubation; 48 hours; 37C incubation.
4; Reagent;5uL; CellTiter Glo (Promega).
5; Detector; 425V; Luminescence; Viewlux PerkinElmer.
NOTES (numbers refer to Sequence numbers above)
1. The cell-based screening methods employed in this study were like those previously published. Briefly, the corresponding myeloma cell lines were screened in 1,536-well plates with 500 cells, 5-uL per well for inhibition of cell viability (assessed by measuring ATP levels with CellTiterGlo).
2. NCATS MIPE 4.0 library of approved and investigational drugs were added using the Kalypsis pin tool. Wells treated with DMSO only for 100% viability and media only for 0% viability were used as controls.
3. The assay plates were covered and incubated for 48 hours in a 37C, 5% CO2 incubator with controlled humidity.
4. After 48 hours, CellTilter-GloTM luminescent substrate mix (Promega) reagent was added to the assay plate and plates we incubated for 5 min at room temperature.
5. Signal was measured as median relative luminescence units on a ViewLux (PerkinElmer) multiplate reader.
[1] Heske CM, Davis MI, Baumgart JT, Wilson K, Gormally MV, Chen L, Zhang X, Ceribelli M, Duveau DY, Guha R, Ferrer M, Arnaldez FI, Ji J, Tran HL, Zhang Y, Mendoza A, Helman LJ, Thomas CJ. Matrix Screen Identifies Synergistic Combination of PARP Inhibitors and Nicotinamide Phosphoribosyltransferase (NAMPT) Inhibitors in Ewing Sarcoma. Clin Cancer Res. 2017 Dec 1;23(23):7301-7311. doi: 10.1158/1078-0432.CCR-17-1121. Epub 2017 Sep 12. PMID: 28899971; PMCID: PMC6636827.
With `C[N+]1(C)[C@@H]2C[C@@H](OC(=O)C(O)(c3cccs3)c3cccs3)C[C@H]1[C@@H]1O[C@@H]12` the Potency was “inactive”. With `CC(C)(O)Cn1c(NC(=O)c2ccc(-c3cn[nH]c3)s2)nc2cc(CN3CCOCC3)ccc21` the Potency was 1870 nM (active). With `COc1ccnc2[nH]cc(C(=O)C(=O)N3CCN(C(=O)c4ccccc4)C[C@@H]3C)c12` the Potency was “inactive”. For `CCc1ccc(C(=O)Nc2cc(CN3CCN(C)CC3)cc(C(F)(F)F)c2)cc1C#Cc1cnc2ccnn2c1`, the Potency was 4180 nM (active). For `CC(=O)N[C@H]1[C@@H]([C@H](O)[C@H](O)CO)OC(C(=O)O)=C[C@@H]1N=C(N)N`, the Potency was “inactive”. For `O=C(C=CC#Cc1cccc(NS(=O)(=O)c2ccccc2)c1)NO`, the Potency was 5260 nM (active). In the case of `O=C(Nc1cccc(Nc2ncc(Br)c(NCCc3cnc[nH]3)n2)c1)N1CCCC1`, the Potency was 590 nM (active). For `C=C(C)[C@@H]1CC[C@]2(C(=O)O)CC[C@]3(C)[C@H](CC[C@@H]4[C@@]5(C)CC[C@H](O)C(C)(C)[C@@H]5CC[C@]43C)[C@@H]12`, the Potency was 2960 nM (active). In the case of `CC(Cc1ccc(O)c(O)c1)(NN)C(=O)O` (stereo not given), the Potency was “inactive”. For `Cc1cnc(Nc2ccc(N3CCN(C)CC3)cc2)nc1Nc1cccc(S(=O)(=O)NC(C)(C)C)c1`, the Potency was 662 nM (active). For `COc1ccc(C[C@@H](C)[C@@H](C)Cc2ccc(OC)c(OC)c2)cc1OC`, the Potency was 264 nM (active). For `COC(=O)[C@H](CCCN=C(N)N)NS(=O)(=O)c1ccc(C)cc1`, the Potency was 11800 nM (active). In the case of `Cc1cc(Nc2ncc3c(n2)N(C)C(=O)N(c2cc(NC(=O)c4cccc(C(F)(F)F)c4)ccc2C)C3)n(C)n1`, the Potency was 935 nM (active). In the case of `CC(C)C[C@H](NC(=O)[C@@H](NC(=O)c1cccc(-c2ccccc2)n1)[C@@H](C)O)B(O)O`, the Potency was 13.2 nM (active). In the case of `C[C@@H](Cc1cc2c(c(C(N)=O)c1)N(CCCO)CC2)NCCOc1ccccc1OCC(F)(F)F`, the Potency was “inactive”. For `COc1ccc(C=Cc2cc(OC)c(OC)c(OC)c2)cc1NC(=O)[C@H](N)CO`, the Potency was “inactive”. In the case of `CC1(C)[C@H](O[C@H]2O[C@H](C(=O)O)[C@@H](O)[C@H](O)[C@H]2O[C@@H]2O[C@H](C(=O)O)[C@@H](O)[C@H](O)[C@H]2O)CC[C@@]2(C)[C@H]1CC[C@]1(C)[C@H]2C(=O)C=C2[C@H]3C[C@@](C)(C(=O)O)CC[C@]3(C)CC[C@]21C`, the Potency was “inactive”. For `C=Cc1c(C)c2cc3nc(cc4[nH]c(cc5nc(cc1[nH]2)C(C)=C5CCC(=O)O)c(CCC(=O)OC)c4C)[C@@]1(C)C3=CC=C(C(=O)OC)[C@H]1C(=O)OC`, the Potency was 33.2 nM (active). With `CN1CCCN(C(=O)c2cccc(-c3ccc(C=C4C(=O)Nc5ccc(Cl)cc54)o3)c2)CC1` the Potency was 7430 nM (active). With `CN[C@H]1[C@@H](O)[C@@H]2O[C@@H]3O[C@H](C)CC(=O)[C@]3(O)O[C@@H]2[C@@H](NC)[C@H]1O` the Potency was 296 nM (active). For `Cn1cnc2c(F)c(Nc3ccc(Br)cc3F)c(C(=O)NOCCO)cc21`, the Potency was 13.2 nM (active). With `CS(=O)(=O)N1CCc2c(-c3cnc(N)nc3)nc(N3CCOCC3)nc21` the Potency was 743 nM (active). For `N[C@H]1CN(c2c(F)cc3c(=O)c(C(=O)O)cn(C4C[C@@H]4F)c3c2Cl)CC12CC2` (stereo not given in full), the Potency was “inactive”. With `CC(C)NC[C@@H](C(=O)N1CCN(c2ncnc3c2[C@H](C)C[C@H]3O)CC1)c1ccc(Cl)cc1` the Potency was 1660 nM (active). With `O=C(O)C=Cc1ccc(Cn2ccnc2)cc1` the Potency was “inactive”. With `Nc1nc(N)c2nc(-c3cccc(O)c3)c(-c3cccc(O)c3)nc2n1` the Potency was 3320 nM (active). In the case of `O=C1NC(O)CCN1[C@@H]1O[C@H](CO)[C@H](O)[C@H]1O` (stereo not given in full), the Potency was “inactive”. With `C[C@H](NCc1ccc2c(c1)nc(NC(=O)c1ccc(-c3cn[nH]c3)s1)n2CCc1ccccc1)C(C)(C)C` the Potency was 935 nM (active). With `CC(C)(C)[C@H](NC(=O)c1ccc(N)c(Cl)c1)C(=O)N1CCC[C@@H]1C(=O)N[C@H](C#N)CC(=O)O` the viability (% of control) was 104% [at 3.51 µM]. In the case of `COC(=O)[C@@H]1[C@H]2C[C@@H]3c4[nH]c5ccccc5c4CCN3C[C@@H]2CC[C@@H]1O`, the Potency was “inactive”. With `C[C@@]12C[C@@]3(O)O[C@@H](O1)[C@]1(COC(=O)c4ccccc4)[C@@H]3C[C@@]12O[C@@H]1O[C@H](CO)[C@@H](O)[C@H](O)[C@@H]1O` the Potency was “inactive”. With `CN(C)c1ccc(C(=O)NCCCCCCC(=O)NO)cc1` the Potency was 1870 nM (active). In the case of `CN1CCc2c(c3ccccc3n2Cc2ccc(C(=O)NO)cc2)C1`, the Potency was 8330 nM (active). With `CC(C=CC=C(C)C=CC1=C(C)CCCC1(C)C)=CC=CC=C(C)C=CC=C(C)C=CC1=C(C)CCCC1(C)C` the Potency was 5260 nM (active). In the case of `Cn1cc(C[C@@H](N)C(=O)O)c2ccccc21`, the Potency was “inactive”. For `C[C@H]1C[C@H]2[C@@H]3CCC4=CC(=O)C=C[C@]4(C)[C@@H]3C(=O)C[C@]2(C)[C@@]1(O)C(=O)CO`, the Potency was “inactive”. With `COc1cc2c(cc1O)CCC1C2CC[C@@]2(C)C1CC[C@@H]2O` (stereo not given in full) the Potency was 469 nM (active). In the case of `COc1cc2c(Nc3ccc(Cl)c(Cl)c3F)ncnc2cc1OCC1C[C@@H]2CN(C)C[C@H]2C1`, the Potency was 1050 nM (active). For `CN(CC(=O)N(Cc1ccc(C2CCCCC2)cc1)c1ccc(C(=O)O)c(O)c1)S(=O)(=O)c1c(F)c(F)c(F)c(F)c1F`, the Potency was 4690 nM (active). With `Cn1cnc(=N)c2[nH]cnc21` the Potency was 132 nM (active).
